PubChem BioAssay
Active and inactive are the calls of the source.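 The calls were made as follows, unless noted: active = compound that reduces growth-factor-driven endothelial tube area in a mixed cell culture, no cutoff stated; inactive = the rest.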

Test: inhibition of endothelial tube formation, primary screen, imaging, VEGF stimulated, CD31 staining, tube area, NPC library (AID 1117340)
Details: VEGF-stimulated ADSC/ECFC co-culture, at 10 µM, stronger effect = higher value
For `Cc1ncc(COP(=O)(O)O)c(C=O)c1O`, the tube area decrease was -0.4% (inactive).
For `CCCCCOc1ccc(C2SC(=O)NC2=O)cc1OCC` (stereo not drawn), the tube area decrease was 5.8% (inactive).
With `CC1(C)S[C@@H]2[C@H](NC(=O)Cc3ccccc3)C(=O)N2[C@H]1C(=O)O` (tested in a mixture with another compound) the tube area decrease was -6.3% (inactive).
In the case of `CC[C@@]1(c2ccccc2)NC(=O)N(C)C1=O`, the tube area decrease is reported as 0.1% (inactive).
For `CC(=O)CCC(=O)O`, the tube area decrease was 0.2% (inactive).
For `C=Cc1c(C)c2cc3nc(cc4[nH]c(cc5nc(cc1[nH]2)C(C)=C5CCC(=O)O)c(CCC(=O)OC)c4C)[C@@]1(C)C3=CC=C(C(=O)OC)[C@@H]1C(=O)OC`, the tube area decrease was -206% (inactive).
With `CS(=O)(=O)c1ccc(-c2cn3ccccc3n2)cc1` the tube area decrease was -6.3% (inactive).
In the case of `C[C@@H]1C[C@H]2[C@@H]3CCC4=CC(=O)C=C[C@]4(C)[C@@]3(F)[C@@H](O)C[C@]2(C)[C@@]1(O)C(=O)COC(=O)c1ccncc1`, the tube area decrease is reported as -2.4% (inactive).
For `COc1cc(S(N)(=O)=O)cc(C(=O)O)c1OC`, the tube area decrease was -3.6% (active).
In the case of `C/C=C/C=N/NC(=O)c1ccncc1`, the tube area decrease is reported as 6% (inactive).
For `Cc1ccccc1N1CCN(CCc2nnc3n2CCCC3)CC1`, the tube area decrease was -13.2% (inactive).
For `O=C(CCOCCOCCOCCOCCC(=O)Nc1c(I)cc(I)c(C(=O)O)c1I)Nc1c(I)cc(I)c(C(=O)O)c1I`, the tube area decrease was -12% (inactive).
In the case of `O=C(CN1CCNCC1)NC1CCCCC1`, the tube area decrease is reported as 13.7% (inactive).
For `CCN1C(=O)c2ccccc2C1Nc1ccc(OCCN2CCCCC2)cc1` (stereo not drawn), the tube area decrease was 14.2% (inactive).
For `CCCCCCCCCCC(CO)CCCCCCCC` (stereo not drawn), the tube area decrease was -3.9% (inactive).
For `COc1ccnc2c1CCCCC2S(=O)c1nc2ccccc2[nH]1` (stereo not drawn), the tube area decrease was 13.2% (inactive).
For `COC1=C(OC)C(=O)C(CC=C(C)CCC=C(C)CCC=C(C)CCC=C(C)CCC=C(C)CCC=C(C)CCC=C(C)CCC=C(C)CCC=C(C)CCC=C(C)C)=C(C)C1=O`, the tube area decrease was -5.2% (inactive).
With `O=[N+]([O-])c1ccc(Oc2ccc(N=C=S)cc2)cc1` the tube area decrease was 108% (active).
For `Oc1ccccc1-c1nnco1`, the tube area decrease was -3.9% (inactive).
For `CCCCC(C)(O)CC=C[C@H]1[C@H](O)CC(=O)[C@H]1CCCCCCC(=O)OC` (stereo partly drawn), the tube area decrease was -9.4% (inactive).
With `Cc1ccc(/C=N/n2c(-c3ccccc3)csc2=S)cc1` the tube area decrease was 18.4% (inactive).
For `Nc1ccc(C(=O)OCC(O)CO)cc1` (stereo not drawn), the tube area decrease was -15.4% (inactive).
For `Cc1cc(N)c2cc(NC(=O)Nc3ccc4nc(C)cc(N)c4c3)ccc2n1`, the tube area decrease was -0.3% (inactive).
For `CNC(=O)c1c(I)c(NC(=O)CCCCC(=O)Nc2c(I)c(C(=O)O)c(I)c(C(=O)NC)c2I)c(I)c(C(=O)O)c1I`, the tube area decrease was -0.8% (inactive).
For `CCCCCCCCCCCCCCCCCCO`, the tube area decrease was -3.6% (inactive).
For `CC1c2ccccc2CN1NC(=O)c1ccc(Cl)c(S(N)(=O)=O)c1` (stereo not drawn), the tube area decrease was -9.7% (inactive).
With `CCN[C@@H]1C[C@H](N)[C@@H](OC2OC(CN)=CCC2N)[C@H](O)[C@H]1O[C@H]1OC[C@](C)(O)[C@H](NC)[C@H]1O` (stereo partly drawn) the tube area decrease was 0.9% (inactive).
For `Oc1ccccc1C=NCc1ccccc1`, the tube area decrease was -29.7% (inactive).
With `C=Cc1ccccc1` the tube area decrease was -9.4% (inactive).
For `O=C(Nc1ccc(Cl)cc1)Nc1ccc(Cl)c(C(F)(F)F)c1`, the tube area decrease was 108% (active).
With `CCOC(=O)c1ccc(O)c(O)c1` the tube area decrease was 24% (inactive).
In the case of `C=CCNc1nc(NCC=C)nc(N2CCN(C(c3ccc(F)cc3)c3ccc(F)cc3)CC2)n1`, the tube area decrease is reported as 17.9% (inactive).
With `O=S(=O)(O)c1ccc(O)cc1` the tube area decrease was 5.3% (inactive).
In the case of `CCNC(=O)NCCCOc1cccc(CN2CCCCC2)c1`, the tube area decrease is reported as 0.6% (inactive).
In the case of `CC(C)(C)c1ccc2c(S(=O)(=O)O)c(C(C)(C)C)ccc2c1`, the tube area decrease is reported as -2.7% (inactive).
For `NCC(=O)O`, the tube area decrease was -10.9% (inactive).
With `CN1N=C(C(N)=O)CCC1=O` the tube area decrease was 1.5% (inactive).
With `Oc1cc(O)cc(O)c1` the tube area decrease was -14.9% (inactive).
With `CCOC(=O)c1ccc(OCCN2C[C@H](O)[C@@H](O)[C@H](O)[C@H]2CO)cc1` the tube area decrease was 10.1% (inactive).

Test: GLP1 release stimulators, primary, NCI-H716, NPC library (AID 1117341;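 active = compound raises GLP1 secretion from the human gut endocrine cells, with no numeric limit stated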; also: reference of the scale not given here)
Details: NCI-H716 cells, at 10 µM, stronger effect = higher value
In the case of `Cc1ncc(COP(=O)(O)O)c(C=O)c1O`, the GLP1 secretion stimulation is reported as -1.1% (inactive).
With `CCCCCOc1ccc(C2SC(=O)NC2=O)cc1OCC` (stereo not drawn) the GLP1 secretion stimulation was 3.7% (inactive).
With `CC1(C)S[C@@H]2[C@H](NC(=O)Cc3ccccc3)C(=O)N2[C@H]1C(=O)O` (tested in a mixture with another compound) the GLP1 secretion stimulation was -3.4% (inactive).
In the case of `CC[C@@]1(c2ccccc2)NC(=O)N(C)C1=O`, the GLP1 secretion stimulation is reported as -0.6% (inactive).
With `CC(=O)CCC(=O)O` the GLP1 secretion stimulation was -2.2% (inactive).
In the case of `C=Cc1c(C)c2cc3nc(cc4[nH]c(cc5nc(cc1[nH]2)C(C)=C5CCC(=O)O)c(CCC(=O)OC)c4C)[C@@]1(C)C3=CC=C(C(=O)OC)[C@@H]1C(=O)OC`, the GLP1 secretion stimulation is reported as -1.9% (inactive).
In the case of `CS(=O)(=O)c1ccc(-c2cn3ccccc3n2)cc1`, the GLP1 secretion stimulation is reported as -2.6% (inactive).
For `C[C@@H]1C[C@H]2[C@@H]3CCC4=CC(=O)C=C[C@]4(C)[C@@]3(F)[C@@H](O)C[C@]2(C)[C@@]1(O)C(=O)COC(=O)c1ccncc1`, the GLP1 secretion stimulation was -1.9% (inactive).
For `COc1cc(S(N)(=O)=O)cc(C(=O)O)c1OC`, the GLP1 secretion stimulation was -1% (inactive).
For `C/C=C/C=N/NC(=O)c1ccncc1`, the GLP1 secretion stimulation was -0.1% (inactive).
With `Cc1ccccc1N1CCN(CCc2nnc3n2CCCC3)CC1` the GLP1 secretion stimulation was 0.9% (inactive).
In the case of `O=C(CCOCCOCCOCCOCCC(=O)Nc1c(I)cc(I)c(C(=O)O)c1I)Nc1c(I)cc(I)c(C(=O)O)c1I`, the GLP1 secretion stimulation is reported as 0.3% (inactive).
In the case of `O=C(CN1CCNCC1)NC1CCCCC1`, the GLP1 secretion stimulation is reported as 1% (inactive).
In the case of `CCN1C(=O)c2ccccc2C1Nc1ccc(OCCN2CCCCC2)cc1` (stereo not drawn), the GLP1 secretion stimulation is reported as 7.7% (inactive).
With `CCCCCCCCCCC(CO)CCCCCCCC` (stereo not drawn) the GLP1 secretion stimulation was -4% (inactive).
In the case of `COc1ccnc2c1CCCCC2S(=O)c1nc2ccccc2[nH]1` (stereo not drawn), the GLP1 secretion stimulation is reported as 9.2% (inactive).
In the case of `COC1=C(OC)C(=O)C(CC=C(C)CCC=C(C)CCC=C(C)CCC=C(C)CCC=C(C)CCC=C(C)CCC=C(C)CCC=C(C)CCC=C(C)CCC=C(C)C)=C(C)C1=O`, the GLP1 secretion stimulation is reported as 1.9% (inactive).
With `O=[N+]([O-])c1ccc(Oc2ccc(N=C=S)cc2)cc1` the GLP1 secretion stimulation was -5% (inactive).
In the case of `Oc1ccccc1-c1nnco1`, the GLP1 secretion stimulation is reported as -0.1% (inactive).
In the case of `CCCCC(C)(O)CC=C[C@H]1[C@H](O)CC(=O)[C@H]1CCCCCCC(=O)OC` (stereo partly drawn), the GLP1 secretion stimulation is reported as -1.9% (inactive).
With `Cc1ccc(/C=N/n2c(-c3ccccc3)csc2=S)cc1` the GLP1 secretion stimulation was 0.3% (inactive).
In the case of `Nc1ccc(C(=O)OCC(O)CO)cc1` (stereo not drawn), the GLP1 secretion stimulation is reported as -0.9% (inactive).
In the case of `Cc1cc(N)c2cc(NC(=O)Nc3ccc4nc(C)cc(N)c4c3)ccc2n1`, the GLP1 secretion stimulation is reported as 32.3% (active).
With `CNC(=O)c1c(I)c(NC(=O)CCCCC(=O)Nc2c(I)c(C(=O)O)c(I)c(C(=O)NC)c2I)c(I)c(C(=O)O)c1I` the GLP1 secretion stimulation was -0.4% (inactive).
For `CCCCCCCCCCCCCCCCCCO`, the GLP1 secretion stimulation was 1.9% (inactive).
For `CC1c2ccccc2CN1NC(=O)c1ccc(Cl)c(S(N)(=O)=O)c1` (stereo not drawn), the GLP1 secretion stimulation was -1.8% (inactive).
In the case of `CCN[C@@H]1C[C@H](N)[C@@H](OC2OC(CN)=CCC2N)[C@H](O)[C@H]1O[C@H]1OC[C@](C)(O)[C@H](NC)[C@H]1O` (stereo partly drawn), the GLP1 secretion stimulation is reported as -0.5% (inactive).
With `Oc1ccccc1C=NCc1ccccc1` the GLP1 secretion stimulation was 3.8% (inactive).
For `C=Cc1ccccc1`, the GLP1 secretion stimulation was -1.4% (inactive).
With `O=C(Nc1ccc(Cl)cc1)Nc1ccc(Cl)c(C(F)(F)F)c1` the GLP1 secretion stimulation was -3.9% (inactive).
For `CCOC(=O)c1ccc(O)c(O)c1`, the GLP1 secretion stimulation was -0.3% (inactive).
In the case of `C=CCNc1nc(NCC=C)nc(N2CCN(C(c3ccc(F)cc3)c3ccc(F)cc3)CC2)n1`, the GLP1 secretion stimulation is reported as -3.9% (inactive).
In the case of `O=S(=O)(O)c1ccc(O)cc1`, the GLP1 secretion stimulation is reported as -0.7% (inactive).
For `CCNC(=O)NCCCOc1cccc(CN2CCCCC2)c1`, the GLP1 secretion stimulation was -0.5% (inactive).
With `CC(C)(C)c1ccc2c(S(=O)(=O)O)c(C(C)(C)C)ccc2c1` the GLP1 secretion stimulation was 1% (inactive).
For `NCC(=O)O`, the GLP1 secretion stimulation was 1.3% (inactive).
In the case of `CN1N=C(C(N)=O)CCC1=O`, the GLP1 secretion stimulation is reported as 2.5% (inactive).
For `Oc1cc(O)cc(O)c1`, the GLP1 secretion stimulation was -1.7% (inactive).
In the case of `CCOC(=O)c1ccc(OCCN2C[C@H](O)[C@@H](O)[C@H](O)[C@H]2CO)cc1`, the GLP1 secretion stimulation is reported as -1% (inactive).
